Results on four molecules are retold here after PubChem BioAssay.

The test system of assay [1] is Wnt5a (protein binding on small-molecule microarray). As to the kind of experiment: Wnt5a binders on small-molecule microarray, primary screen, biophysical, 635/667 nm fluorescence (AID 1142).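 Note: fluorescence read at 667 nm with signal to noise per printed feature.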 The following applies: 635 nm fluorescence, higher = more signal.
Assay [2] can be described thus: cell viability in Huh7 cells, primary screen, cytotoxicity control for HCV replication inhibitor project, CellTiter-Glo luminescence, basal, 48 h (AID 1143).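 Note: Huh7 hepatoma cells carrying a hepatitis C replication reporter with no stimulus; test concentration not given here.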 The following applies: Huh7 HCV replicon, higher = more signal, called active from +8 up or from −8 down. For orientation: ATP-based viability assays read luminescence as a measure of living cells.
Assay [3] in a line: P. aeruginosa biofilm formation inhibitors, primary screen, PAO1 strain, BacTiter-Glo luminescence, LB-PBS (AID 1144). The following applies: 12 h, higher = more signal.
The nature of assay [4]: CREB reporter modulators without forskolin, primary screen, cell-based, PC12, CRE-LacZ reporter, unstimulated (AID 1145). The settings on record: no forskolin, luminescence, 4.5 h, higher = more signal, called active from +8 up or from −8 down.
The nature of assay [5]: CREB reporter modulators under forskolin, primary screen, cell-based, PC12, CRE-LacZ reporter, forskolin-stimulated (AID 1146).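 Note: PC12 cells with 6xCRE LacZ reporter stimulated by forskolin 10 µM; beta-galactosidase reporter signal reflecting CREB driven transcription.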 The settings on record: luminescence, 4.5 h, higher = more signal, called active from +8 up or from −8 down.
The target of assay [6] is Streptavidin (Streptomyces avidinii) (UniProt P22629). As to the kind of experiment: streptavidin binders on small-molecule microarray, primary screen, artefact control for SMM compound annotation, biophysical, 635/667 nm fluorescence (AID 1147).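 Note: signal reflects streptavidin binding to arrayed compounds as a control protein.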 The following applies: streptavidin binding, higher = more signal.
Assay [7] can be described thus: small-molecule binders of probe aInhba, primary screen, biochemical, small-molecule microarray, 635/667 nm fluorescence (AID 1148).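 Note: score merges 667nm spot fluorescence with signal-to-noise for antibody binding to printed compounds.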 The following applies: higher = more signal.
For assay [8], the target named is Torsin-1A (Homo sapiens) (UniProt O14656). As to the kind of experiment: torsin A binders from cell lysate, primary screen, small-molecule microarray, wild-type, 635/667 nm (AID 1149). The following applies: COS7 hTOR1A-WT lysate, 635 nm fluorescence, higher = more signal.
Assay [9] has the same target. As to the kind of experiment: small-molecule binders of mutant TOR1A in lysate, primary screen, cell lysate, small-molecule microarray, COS7 lysate, 635/667 nm fluorescence (AID 1150).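 Note: score pools 667 nm emission and signal to noise measuring lysate protein binding.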 The settings on record: COS7 hTOR1A mutant lysate, 635 nm fluorescence, higher = more signal.
Assay [10] relates to Sonic hedgehog protein (Shh). As to the kind of experiment: small-molecule binders of Shh protein, primary screen, biochemical, small-molecule microarray, 635/667 nm fluorescence (AID 1151).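 Note: Shh protein binding to compounds spotted on small-molecule microarray slides; score combines spot fluorescence intensity with signal-to-noise across triplicate slides.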 The following applies: small-molecule microarray binding, 635 nm fluorescence; higher = more signal.
The nature of assay [11]: E. coli DRC41 culture turbidity changes, primary screen, E. coli filamentation inducer project, strain DRC41, OD650, 48 h (AID 1152).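 Note: E. coli MC1000 strain DRC41 lacking acrAB efflux pump and sulA.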 The following applies: E. coli DRC41 (acrAB sulA), higher = more signal, called active from +8 up or from −8 down.
A short description of assay [12]: small-molecule binders of probe aLefty1, primary screen, biochemical, small-molecule microarray, 635/667 nm fluorescence (AID 1153).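 Note: score merges spot fluorescence with signal-to-noise ratio from the scanned slide images.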 The settings on record: higher = more signal.
The nature of assay [13]: PSAC antagonists in infected red cells, primary screen, cell-based, P. falciparum Indochina, OD700, 1 h (AID 1154). The settings on record: P. falciparum Indochina infected RBC osmotic lysis, higher = more signal, called active from +8 up or from −8 down.
A short description of assay [14]: PSAC antagonists in infected red cells, primary screen, cell-based, P. falciparum Indochina, OD700, 2 h (AID 1155).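 Note: lysis reports solute entry through the parasite surface anion channel PSAC; channel blockers reduce lysis of infected cells.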 The settings on record: P. falciparum Indochina infected erythrocytes, osmotic lysis OD700; higher = more signal, called active from +8 up or from −8 down.
The nature of assay [15]: osmotic lysis modulators in infected erythrocytes, primary screen, PSAC antagonist project, cell-based, P. falciparum Indochina, OD700, 3 h (AID 1156). The settings on record: higher = more signal, called active from +8 up or from −8 down.
A short description of assay [16]: PSAC antagonists in infected red cells, primary screen, cell-based, P. falciparum Indochina, OD700, 18 h (AID 1157). The following applies: P. falciparum Indochina infected erythrocytes, osmotic lysis OD700, 18 h; higher = more signal, called active from +8 up or from −8 down.
The nature of assay [17]: modulators of S6 phosphorylation in cells, primary screen, cell-based, A549, cytoblot, luminescence, serum-stimulated (AID 1158).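 Note: serum-stimulated A549 lung adenocarcinoma cells; signal is phosphorylated S6 detected by cytoblot immunostaining with HRP secondary.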 The following applies: A549 phospho-S6 cytoblot, 5 h, higher = more signal.
Assay [18] has as its target NADPH oxidase 2 (Homo sapiens) (UniProt P04839). As to the kind of experiment: NOX2-dependent H2O2 signal modulators, primary screen, NOX inhibitor project, cell-based, HEK293-NOX2, PMA-stimulated, Amplex Red fluorescence (AID 1159). Note: test concentration not given here. The following applies: 45 min, higher = more signal, called active from +8 up or from −8 down.
In assay [19] the target is NADPH oxidase 4 (Homo sapiens) (UniProt Q9NPH5). As to the kind of experiment: NOX4-dependent H2O2 signal modulators, primary screen, NOX inhibitor project, cell-based, HEK293-NOX4, tetracycline-induced, Amplex Red fluorescence (AID 1160). The settings on record: 45 min, higher = more signal, called active from +8 up or from −8 down.
For assay [20], the target named is NADPH oxidase 5 (Homo sapiens) (UniProt Q96PH1). As to the kind of experiment: NOX5-dependent H2O2 signal modulators, primary screen, NOX inhibitor project, cell-based, HEK293-NOX5, Amplex Red fluorescence (AID 1161). The settings on record: HEK293-NOX5, ionomycin, 45 min, higher = more signal.

The source made the active and inactive calls. Unless noted, the rule behind the calls is not given here.

Chain of NADPH oxidase 4 (Homo sapiens) (Q9NPH5 whole entry, looked up): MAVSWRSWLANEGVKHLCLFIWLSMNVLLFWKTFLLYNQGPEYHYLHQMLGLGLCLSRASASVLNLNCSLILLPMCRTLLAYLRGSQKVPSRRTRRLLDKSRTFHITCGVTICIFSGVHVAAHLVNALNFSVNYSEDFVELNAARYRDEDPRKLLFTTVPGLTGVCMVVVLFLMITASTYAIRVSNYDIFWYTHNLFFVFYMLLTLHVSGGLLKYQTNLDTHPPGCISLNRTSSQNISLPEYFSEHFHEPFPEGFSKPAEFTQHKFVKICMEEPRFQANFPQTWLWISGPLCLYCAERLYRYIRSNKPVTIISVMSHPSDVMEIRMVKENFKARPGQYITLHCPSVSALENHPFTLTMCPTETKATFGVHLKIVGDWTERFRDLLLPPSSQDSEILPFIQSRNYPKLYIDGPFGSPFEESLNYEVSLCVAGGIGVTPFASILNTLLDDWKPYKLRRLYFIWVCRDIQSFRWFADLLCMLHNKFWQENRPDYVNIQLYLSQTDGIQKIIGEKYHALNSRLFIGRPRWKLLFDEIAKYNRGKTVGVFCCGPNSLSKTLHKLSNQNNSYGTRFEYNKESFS
Chain of Torsin-1A (Homo sapiens) (O14656 whole entry, looked up): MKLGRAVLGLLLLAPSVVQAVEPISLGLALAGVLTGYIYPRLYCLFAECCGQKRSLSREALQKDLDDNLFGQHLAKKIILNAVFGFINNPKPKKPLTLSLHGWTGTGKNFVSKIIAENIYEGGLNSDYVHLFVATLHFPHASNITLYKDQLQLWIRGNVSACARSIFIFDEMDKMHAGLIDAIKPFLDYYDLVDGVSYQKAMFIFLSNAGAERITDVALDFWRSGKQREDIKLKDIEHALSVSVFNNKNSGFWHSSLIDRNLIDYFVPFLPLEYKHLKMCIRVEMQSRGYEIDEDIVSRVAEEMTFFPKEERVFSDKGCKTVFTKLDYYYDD
Chain of Streptavidin (Streptomyces avidinii) (P22629 whole entry, looked up): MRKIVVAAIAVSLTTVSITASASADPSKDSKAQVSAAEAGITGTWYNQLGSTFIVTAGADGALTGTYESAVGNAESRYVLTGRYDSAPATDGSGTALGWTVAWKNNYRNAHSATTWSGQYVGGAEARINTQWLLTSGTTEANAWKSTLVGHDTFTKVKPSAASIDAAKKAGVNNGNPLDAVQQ
Chain of NADPH oxidase 5 (Homo sapiens) (Q96PH1 whole entry, looked up): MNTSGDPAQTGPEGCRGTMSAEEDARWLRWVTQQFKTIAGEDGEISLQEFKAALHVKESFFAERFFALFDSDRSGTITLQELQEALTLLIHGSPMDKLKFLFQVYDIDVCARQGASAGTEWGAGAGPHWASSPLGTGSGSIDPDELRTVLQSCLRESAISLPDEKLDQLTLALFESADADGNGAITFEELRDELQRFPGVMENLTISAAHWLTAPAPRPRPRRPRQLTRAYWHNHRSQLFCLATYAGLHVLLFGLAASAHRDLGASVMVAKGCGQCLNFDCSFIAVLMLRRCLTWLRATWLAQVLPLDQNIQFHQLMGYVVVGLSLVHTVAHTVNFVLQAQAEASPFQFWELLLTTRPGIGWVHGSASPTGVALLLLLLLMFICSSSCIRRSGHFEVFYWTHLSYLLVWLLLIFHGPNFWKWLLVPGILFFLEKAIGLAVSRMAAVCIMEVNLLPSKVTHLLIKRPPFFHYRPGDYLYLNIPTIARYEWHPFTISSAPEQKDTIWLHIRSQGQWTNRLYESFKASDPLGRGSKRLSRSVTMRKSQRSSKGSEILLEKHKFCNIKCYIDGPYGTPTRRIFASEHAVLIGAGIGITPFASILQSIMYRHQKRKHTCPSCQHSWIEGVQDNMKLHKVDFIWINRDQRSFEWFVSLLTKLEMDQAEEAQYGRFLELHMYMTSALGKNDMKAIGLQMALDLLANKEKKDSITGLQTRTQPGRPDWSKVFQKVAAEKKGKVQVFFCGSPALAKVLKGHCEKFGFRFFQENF
Chain of NADPH oxidase 2 (Homo sapiens) (P04839 whole entry, looked up): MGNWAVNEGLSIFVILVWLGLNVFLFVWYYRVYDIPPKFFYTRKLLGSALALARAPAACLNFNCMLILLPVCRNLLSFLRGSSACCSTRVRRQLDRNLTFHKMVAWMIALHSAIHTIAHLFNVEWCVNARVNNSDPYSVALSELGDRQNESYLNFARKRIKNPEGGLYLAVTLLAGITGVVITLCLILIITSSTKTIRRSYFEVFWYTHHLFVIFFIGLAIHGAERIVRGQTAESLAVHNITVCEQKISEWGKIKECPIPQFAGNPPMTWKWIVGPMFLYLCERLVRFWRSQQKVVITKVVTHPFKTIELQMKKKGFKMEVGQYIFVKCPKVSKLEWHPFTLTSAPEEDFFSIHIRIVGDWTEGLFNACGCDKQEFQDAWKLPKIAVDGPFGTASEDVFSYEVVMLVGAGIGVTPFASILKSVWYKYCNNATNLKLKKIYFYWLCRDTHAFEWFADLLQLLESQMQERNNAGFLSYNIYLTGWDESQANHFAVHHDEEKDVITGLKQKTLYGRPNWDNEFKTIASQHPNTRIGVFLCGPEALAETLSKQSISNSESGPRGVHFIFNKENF

For `NC(=O)[C@H]1[C@@H]2C(=O)O[C@@H](c3ccccc3)[C@@H](c3ccccc3)N2[C@@H](c2ccc(OCCO)cc2)[C@]12C(=O)Nc1ccc(C#CCCO)cc12`, the composite z-score in assay [1] is 0.262; in assay [6], 0.617; in [7], 0.136; with Torsin-1A (Homo sapiens) [8] it was 0.579; with Torsin-1A (Homo sapiens) [9], 0.331; in assay [10] it was 0.177. In assay [12], this molecule yielded a composite z-score of 0.0753. For the same molecule, the z-score was -0.532 (inactive) in assay [2]; -0.311 (inactive) in [3]; -0.465 (inactive) in [4]; 0.776 (inactive) in assay [5]; -0.628 (inactive) in assay [11]; 6.95 (inactive) in [13]. The z-score in assay [14] was 1.05 (inactive); in assay [15] it was -1.02 (inactive); in assay [16], 0.466 (inactive); in [17] it was -0.671; in [18], 2.03 (inactive); in assay [19], 1.03 (inactive). The molecule also had a z-score in [20] of 1.13.
For the molecule `CO[C@H]1O[C@H](CO)[C@@H](OC(=O)Nc2ccc(Br)cc2)[C@@H]2OC(=O)[C@@H](Cc3ccccc3)C/C=C/C[C@H](Cc3ccccc3)C(=O)O[C@@H]12`, the composite z-score was 0.891 in [1]; -0.0062 in assay [6]; 0.115 in assay [7]; 0.048 with Torsin-1A (Homo sapiens) [8]; 0.91 in the assay with Torsin-1A (Homo sapiens) [9]; 0.0376 in assay [10]. The composite z-score in assay [12] stood at 0.057. The z-score in [2] is -5.16 (inactive); in assay [3] it was -0.435 (inactive); in [4], -0.263 (inactive); in assay [5], -0.396 (inactive); in assay [11], 0.931 (inactive); in [13] it was 3.36 (inactive). For the same molecule, the z-score in [14] is 0.956 (inactive); in [15] it was -1.12 (inactive); in [16], 1.35 (inactive); in assay [17] it was 0.311; in assay [18] it was 0.647 (inactive); in [19] it was 0.263 (inactive). Further, the z-score in assay [20] worked out at 0.0979.
Consider `CCCC=C(CCC)[C@@H](NS(=O)(=O)CC12CCC(CC1=O)C2(C)C)c1ccc(C(=O)OC)cc1` (stereo not given in full), for which the composite z-score in [1] worked out at 0.0202; in assay [6] it was 0.333; in assay [7], 0.361; with Torsin-1A (Homo sapiens) [8] it was 0.924; in the assay with Torsin-1A (Homo sapiens) [9], 0.792; in assay [10], 0.31. Besides, in assay [12], the composite z-score was 0.0345. Besides, the z-score in assay [2] is -0.816 (inactive); in assay [3], -1.06 (inactive); in assay [4], -0.572 (inactive); in [5], 0.0711 (inactive); in assay [11] it was -0.645 (inactive); in [13], -0.777 (inactive). The z-score is -0.825 (inactive) in assay [14]; -0.399 (inactive) in assay [15]; -1.81 (inactive) in [16]; 0.922 in [17]; 0.219 (inactive) in [18]; 0.669 (inactive) in assay [19]. Besides, the z-score in assay [20] was determined as 2.48.
Turning to `CCOC(=O)C[C@H]1[C@H](OC(=O)c2ccc(C(=O)c3ccccc3)cc2)[C@@H](NC(=O)CC(C)C)c2cc(OCCCO)ccc2N1C(=O)c1ccccc1`, the composite z-score is 0.154 in assay [1]; 1.17 in assay [6]; -0.0131 in assay [7]; 0.125 in the assay with Torsin-1A (Homo sapiens) [8]; 0.442 in the assay with Torsin-1A (Homo sapiens) [9]; 1.32 in assay [10]. In [12], this molecule displayed a composite z-score of -0.191. The z-score is -0.133 (inactive) in [2]; -0.367 (inactive) in assay [3]; 3.01 (inactive) in assay [4]; -0.443 (inactive) in assay [5]; -0.804 (inactive) in [11]; 1.06 (inactive) in [13]. Moreover, the z-score in assay [14] is 0.966 (inactive); in assay [15], -0.416 (inactive); in assay [16], 0.26 (inactive); in assay [17], -0.163; in assay [18] it was 1.49 (inactive); in [19] it was 0.861 (inactive). Moreover, the z-score in assay [20] was 1.24.
